“And” between values parts separate entries of the source, which are not always exact repeats. Identical values can stand only once. Among all 5,500 compounds or so, about 2,000 (36%) were called active. About 18% were inconclusive and are not listed. Rule as the data show it: active = normalized growth mostly below about 0.91 (no sharp cut-off); inconclusive = no clear call, values can overlap the other calls; inactive = mostly above about 0.92. Some of the results follow.
Test: chemical genetic growth profiling, strain panel (AID 1159580);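 also: tested at 20 µM; growth read once vehicle control cultures reached saturation at 30 °C; 1 = growth at the plate median or of vehicle wells; lower values mean less growth of the strain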
Conditions: S. cerevisiae deletion strains, growth OD

For `C=C[C@@](C)(O)CCC1C(=C)CCC2[C@@](C)(CO)CCC[C@]12C` (stereo partly drawn), the normalized growth (locus YAL021C, strain ccr4, stronger effect = lower value) was 0.994 (inactive), the normalized growth (locus YAL026C, strain drs2, stronger effect = lower value) was 0.972 (inactive) and the normalized growth (locus YAL030W, strain snc1, stronger effect = lower value) was 1.07 (inactive). For the same compound, the normalized growth (locus YBL061C, strain skt5, stronger effect = lower value) was 1.06 (inactive), the normalized growth (locus YBR009C, strain hhf1, stronger effect = lower value) was 0.925 (inactive) and the normalized growth (locus YBR021W, strain FUR4, stronger effect = lower value) was 0.772 (active). For the same compound, the normalized growth (locus YBR023C, strain chs3, stronger effect = lower value) was 1.02 (inactive), the normalized growth (locus YBR171W, strain sec66, stronger effect = lower value) was 1.08 (inactive) and the normalized growth (locus YBR229C, strain ROT2, stronger effect = lower value) was 1.06 (inactive). The normalized growth (locus YBR231C, strain swc5, stronger effect = lower value) was 1.12 [resistant] (active), the normalized growth (locus YBR279W, strain paf1, stronger effect = lower value) was 0.997 (inactive) and the normalized growth (locus YCL011C, strain gbp2, stronger effect = lower value) was 1.02 (inactive). For the same compound, the normalized growth (locus YCL016C, strain dcc1, stronger effect = lower value) was 0.974 (inactive), the normalized growth (locus YCL029C, strain bik1, stronger effect = lower value) was 0.972 (inactive) and the normalized growth (locus YCL061C, strain MRC1, stronger effect = lower value) was 0.963 (inactive). The normalized growth (locus YCL069W, strain vba3, stronger effect = lower value) was 1.03 (inactive), the normalized growth (locus YCR088W, strain abp1, stronger effect = lower value) was 1.06 (inactive) and the normalized growth (locus YDL005C, strain med2, stronger effect = lower value) was 1.05 (inactive). For the same compound, the normalized growth (locus YDL035C, strain GPR1, stronger effect = lower value) was 0.794 (active), the normalized growth (locus YDL040C, strain nat1, stronger effect = lower value) was 1.08 [resistant] (active) and the normalized growth (locus YDL074C, strain BRE1, stronger effect = lower value) was 0.982 (inactive). For the same compound, the normalized growth (locus YDL101C, strain DUN1, stronger effect = lower value) was 1.05 (inactive), the normalized growth (locus YDL134C, strain PPH21, stronger effect = lower value) was 0.979 (inactive) and the normalized growth (locus YDL185W, strain tfp1, stronger effect = lower value) was 1.02 (inactive). The normalized growth (locus YDL192W, strain arf1, stronger effect = lower value) was 0.989 (inactive), the normalized growth (locus YDR001C, strain nth1, stronger effect = lower value) was 1.08 [resistant] (active) and the normalized growth (locus YDR069C, strain doa4, stronger effect = lower value) was 1.05 (inactive). For the same compound, the normalized growth (locus YDR101C, strain arx1, stronger effect = lower value) was 0.915 (active), the normalized growth (locus YDR137W, strain rgp1, stronger effect = lower value) was 0.758 (active) and the normalized growth (locus YDR150W, strain NUM1, stronger effect = lower value) was 1.09 (inactive). The normalized growth (locus YDR159W, strain sac3, stronger effect = lower value) was 0.997 (inactive), the normalized growth (locus YDR162C, strain NBP2, stronger effect = lower value) was 0.84 (inactive) and the normalized growth (locus YDR195W, strain ref2) was 1.25 [resistant] (active). The normalized growth (locus YDR297W, strain sur2, stronger effect = lower value) was 1.04 (inactive), the normalized growth (locus YDR318W, strain mcm21, stronger effect = lower value) was 0.99 (inactive) and the normalized growth (locus YDR334W, strain swr1, stronger effect = lower value) was 1.1 [resistant] (active). For the same compound, the normalized growth (locus YDR335W, strain msn5, stronger effect = lower value) was 0.982 (inactive), the normalized growth (locus YDR388W, stronger effect = lower value) was 1.02 (inactive) and the normalized growth (locus YDR392W, strain spt3, stronger effect = lower value) was 0.833 (inactive). For the same compound, the normalized growth (locus YDR502C, strain sam2, stronger effect = lower value) was 0.985 (inactive), the normalized growth (locus YEL003W, strain gim4, stronger effect = lower value) was 0.948 (inactive) and the normalized growth (locus YEL037C, strain rad23, stronger effect = lower value) was 1.05 (inactive). For the same compound, the normalized growth (locus YEL061C, strain CIN8 (second series), stronger effect = lower value) was 1.07 (inactive), the normalized growth (locus YEL061C, strain CIN8, stronger effect = lower value) was 1.07 (inactive) and the normalized growth (locus YER015W, strain faa2, stronger effect = lower value) was 1 (inactive). The normalized growth (locus YER016W, strain bim1, stronger effect = lower value) was 1.05 (inactive), the normalized growth (locus YER110C, stronger effect = lower value) was 1.06 (inactive) and the normalized growth (locus YER111C, strain swi4, stronger effect = lower value) was 1.07 (inactive). The normalized growth (locus YER155C, strain BEM2 (second series), stronger effect = lower value) was 1.22 [resistant] (active), the normalized growth (locus YER155C, strain BEM2, stronger effect = lower value) was 1.09 [resistant] (active) and the normalized growth (locus YER167W, strain BCK2, stronger effect = lower value) was 1.01 (inactive). For the same compound, the normalized growth (locus YFR010W, strain ubp6, stronger effect = lower value) was 1.07 (inactive), the normalized growth (locus YGL078C, strain dbp3, stronger effect = lower value) was 0.871 (active) and the normalized growth (locus YGL086W, strain mad1, stronger effect = lower value) was 1 (inactive). The normalized growth (locus YGL167C, strain pmr1, stronger effect = lower value) was 1.06 (inactive), the normalized growth (locus YGL173C, strain kem1, stronger effect = lower value) was 0.913 (inactive) and the normalized growth (locus YGL227W, strain vid30, stronger effect = lower value) was 1.06 (inactive). For the same compound, the normalized growth (locus YGL240W, strain doc1, stronger effect = lower value) was 0.974 (inactive), the normalized growth (locus YGL248W, strain PDE1, stronger effect = lower value) was 0.982 (inactive) and the normalized growth (locus YGL253W, strain hxk2, stronger effect = lower value) was 1.02 (inactive). The normalized growth (locus YGR078C, strain PAC10, stronger effect = lower value) was 1.02 (inactive), the normalized growth (locus YGR135W, strain pre9, stronger effect = lower value) was 0.992 (inactive) and the normalized growth (locus YGR252W, strain gcn5, stronger effect = lower value) was 0.92 (inactive). The normalized growth (locus YHR013C, strain ard1, stronger effect = lower value) was 1.11 (inactive), the normalized growth (locus YHR027C, strain rpn1, stronger effect = lower value) was 1.02 (inactive) and the normalized growth (locus YHR030C, strain SLT2, stronger effect = lower value) was 1.09 [resistant] (active) and 0.872 (inactive). For the same compound, the normalized growth (locus YHR079C, strain IRE1 (second series), stronger effect = lower value) was 1.05 (inactive), the normalized growth (locus YHR079C, strain IRE1, stronger effect = lower value) was 0.862 (inactive) and the normalized growth (locus YHR094C, strain hxt1, stronger effect = lower value) was 1.04 (inactive). For the same compound, the normalized growth (locus YHR129C, strain ARP1, stronger effect = lower value) was 1.05 (inactive), the normalized growth (locus YHR142W, strain chs7, stronger effect = lower value) was 1.01 (inactive) and the normalized growth (locus YHR200W, strain rpn10, stronger effect = lower value) was 1.02 (inactive). The normalized growth (locus YIL066C, strain RNR3, stronger effect = lower value) was 0.996 (inactive), the normalized growth (locus YIL073C, strain SPO22, stronger effect = lower value) was 1.01 (inactive) and the normalized growth (locus YIL125W, strain kgd1, stronger effect = lower value) was 0.973 (inactive). For the same compound, the normalized growth (locus YIR030C, strain dcg1, stronger effect = lower value) was 1.05 (inactive), the normalized growth (locus YJL092W, strain hpr5, stronger effect = lower value) was 1.02 (inactive) and the normalized growth (locus YJL095W, strain BCK1 (second series), stronger effect = lower value) was 1.07 (inactive). For the same compound, the normalized growth (locus YJL095W, strain BCK1, stronger effect = lower value) was 1.02 (inactive) and 0.886 (inactive), the normalized growth (locus YJL115W, strain asf1, stronger effect = lower value) was 1.07 (inactive) and the normalized growth (locus YJL129C, strain trk1, stronger effect = lower value) was 1.02 (inactive). For the same compound, the normalized growth (locus YJL134W, strain LCB3, stronger effect = lower value) was 1.07 (inactive), the normalized growth (locus YJL154C, strain vps35, stronger effect = lower value) was 1.09 [resistant] (active) and the normalized growth (locus YJL164C, strain tpk1, stronger effect = lower value) was 0.963 (inactive). For the same compound, the normalized growth (locus YJL166W, strain qcr8, stronger effect = lower value) was 0.968 (inactive), the normalized growth (locus YJL168C, strain set2, stronger effect = lower value) was 1.07 (inactive) and the normalized growth (locus YJL187C, strain SWE1 (second series), stronger effect = lower value) was 0.995 (inactive). For the same compound, the normalized growth (locus YJL187C, strain SWE1, stronger effect = lower value) was 1.01 (inactive).

Reference: PubChem BioAssay AID1159580 (chemical genetic matrix, 2015)
